The source of these data is PubChem BioAssay (NCATS).

The assay is described as follows: qHTS drug screen for cell cycle checkpoint inhibitors in PARPi-resistant BRCA-mutant ovarian cancer cell lines. (AID 1963452). As to conditions: PEO1/OlaR viability, CellTiter-Glo luminescence, 96 h; measured here: PEO4 Z-AUC; stronger effect = lower value. In a few lines: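 PEO1, PEO4 and PEO1/OlaR ovarian cancer cells, 600 per well, exposed 96 h at 37C to a dilution series. Viability read by CellTiter-Glo luminescence, normalized to DMSO and empty wells; activity summarized as Z-AUC.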
In the case of `CN(C)N=Nc1nc[nH]c1C(N)=O`, the Z-AUC turned out to be 0.792.

Take `Cc1c(C(=O)Nc2ccc(N3C[C@@H](C)O[C@@H](C)C3)nc2)cccc1-c1ccc(OC(F)(F)F)cc1`: the Z-AUC amounted to 0.91.

In the case of `CN(C)c1ccccc1CN1CCCN(Cc2ccccc2N(C)C)C1c1ccncc1`, the Z-AUC is -0.169.
